T cruzi growth-1 – T. cruzi proliferation inhibition. AID 624255. 77,000 tested, 5.9% active. T. cruzi beta-gal in NIH3T3, GalScreen luminescence, 90 h. inhibition, % at 8.34 µM;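 active = mean inhibition above about 93%, with at least 55% of replicates each passing it, limit read from the data, passing the limit was not always enough; inconclusive = only one of those two conditions holds; inactive = neither condition holds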
Pf Dd2 growth – inhibitors of Plasmodium falciparum Dd2 growth. P. falciparum Dd2 growth, SYBR Green, 72 h; hits give low values. activity change, % at 10 µM. 94,000 tested, 2.3% active. AID 1159554; in the data active = activity change below about -80%; inconclusive = no clear call, values can overlap the other calls
C diff growth – blocks growth of Clostridium difficile; Clostridium difficile clinical isolate growth, OD600, 24 h; hits give low values; growth activity, negative = inhibition, % at 16 µg/mL (by protocol); 86,000 tested, 0.25% active;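 active = mean growth activity at or below -80% and every replicate also at or below -80%; inconclusive = mean at or below -80% but some replicate above -80%; inactive = mean growth activity above -80%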
T cruzi growth-2 – blocks T. cruzi growth in NIH3T3 host cells. shares compounds with T cruzi growth-1. T. cruzi beta-gal in NIH3T3, GalScreen luminescence, 90 h. inhibition, % at 8.35 µM. 5,600 tested, 72% active;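 active = mean replicate inhibition above about 95% and at least 55% of replicates individually reaching it, limit read from the data; inconclusive = only one of the two criteria is met; inactive = neither criterion is met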
T cruzi growth-3 – Trypanosoma cruzi proliferation inhibition. shares compounds with T cruzi growth-1. T. cruzi beta-gal in NIH3T3, GalScreen luminescence, 90 h. inhibition, % at 2.09 µM. 5,600 tested, 21% active;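 active = mean inhibition above about 95%, with at least 55% of replicates also reaching it, limit read from the data; inconclusive = meets just one of the two conditions; inactive = meets neither condition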
NIH3T3 tox – NIH/3T3 (mouse) viability loss. shares compounds with T cruzi growth-1. NIH/3T3 viability, CellTiter-Glo ATP luminescence, 90 h. cytotoxicity (signal decrease), % at 8.35 µM. 5,600 tested, 14% active. AID 651742;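 active = mean signal decrease across replicates above about 35% based on untreated-well scatter, with enough replicates individually passing, limit read from the data; inconclusive = no rule stated though some were filed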
NIH3T3 tox 2 – kills mouse NIH/3T3 fibroblasts; shares compounds with T cruzi growth-1; 5,600 tested, 56% active; NIH/3T3 viability, CellTiter-Glo ATP luminescence, 90 h; inhibition, % at 24.9 µM;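 active = mean loss of cell viability signal at or above a set limit, and enough replicates individually reaching it; inconclusive = meets only the mean limit or only the replicate share; inactive = meets neither condition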
A number is an active result; - = inactive; ? = inconclusive; . = no result shown. Rows were chosen to be rich in hits. Some 6.7% of all compounds tested hit in one or more screens of this group.

SMILES | T cruzi growth-1 | Pf Dd2 growth | C diff growth | T cruzi growth-2 | T cruzi growth-3 | NIH3T3 tox | NIH3T3 tox 2
c1cncc(CN2C[C@@H]3N[C@H](C2)C3c2ccc(-c3cccnc3)cc2)c1 (some centres not stated) | . | - | - | . | . | . | .
COCC#Cc1ccc([C@H]2[C@H](CO)N3CCCCN(Cc4cccnc4)C[C@@H]23)cc1 | 102 | - | - | 101 | - | - | -
C[C@H]1CN([C@@H](C)CO)S(=O)(=O)c2ccc(C#Cc3ccc(F)cc3)cc2O[C@H]1CN(C)C(=O)NC1CCCC1 | 99 | ? | - | 99 | 113 | - | 104
C[C@@H]1CCCCO[C@H](CN(C)Cc2ccc(Cl)c(Cl)c2)[C@@H](C)CN([C@H](C)CO)C(=O)c2cc(NC(=O)Nc3ccc(F)cc3)ccc2O1 | 102 | - | . | ? | 108 | - | -
C[C@H](CO)N1C[C@H](C)[C@H](CN(C)S(=O)(=O)c2ccc(F)cc2)OCCCC[C@H](C)Oc2ccc(NC(=O)Nc3ccc(F)cc3)cc2C1=O | 103 | - | - | 103 | - | - | 45
N#C[C@@H]1[C@@H](c2ccccc2C2=CCCCC2)[C@@H](CO)N1C(=O)c1cccc(F)c1 | . | - | - | . | . | . | .
Cc1ccc(S(=O)(=O)Nc2cccc3c2O[C@@H](CN(C)Cc2ccc(Oc4ccccc4)cc2)[C@@H](C)CN([C@@H](C)CO)C3=O)cc1 | - | - | - | . | . | . | .
CC(C)NC(=O)N(C)C[C@@H]1Oc2c(NS(C)(=O)=O)cccc2C(=O)N([C@H](C)CO)C[C@H]1C | - | - | - | . | . | . | .
O=C(NCC[C@@H]1CC[C@H](NC(=O)C2CCCC2)[C@@H](CO)O1)c1cc(Cl)cc(Cl)c1 | . | - | - | . | . | . | .
C[C@H]1CN([C@@H](C)CO)S(=O)(=O)c2ccc(-c3ccc(F)cc3)cc2O[C@H]1CN(C)C(=O)Nc1ccccc1F | ? | - | - | 110.0 | - | 55.9 | 54.8
C[C@H]1CN([C@@H](C)CO)S(=O)(=O)c2ccc(C#Cc3ccccc3)cc2O[C@H]1CN(C)C(=O)c1ccccn1 | - | - | - | . | . | . | .
CC(C)NC(=O)Nc1cccc2c1O[C@@H](CN(C)C(=O)NC1CCCCC1)[C@@H](C)CN([C@@H](C)CO)C2=O | - | - | - | . | . | . | .
C[C@@H]1CN([C@H](C)CO)C(=O)c2cc(NC(=O)Nc3cccc4ccccc34)ccc2O[C@H]1CN(C)Cc1ccc(Oc2ccccc2)cc1 | 112 | - | - | 107 | - | - | -
C[C@H](CO)N1C[C@H](C)[C@@H](CN(C)Cc2ccc3c(c2)OCO3)Oc2ccc(NC(=O)CCCCCC(=O)Nc3ccccc3N)cc2CC1=O | 101 | - | - | 109 | - | - | -
COc1ccc(S(=O)(=O)Nc2cccc3c2O[C@H](CN(C)Cc2ccc(C(=O)O)cc2)[C@@H](C)CN([C@@H](C)CO)C3=O)cc1 | - | - | - | . | . | . | .
C[C@H]1CN([C@@H](C)CO)S(=O)(=O)c2ccc(C3=CCCCC3)cc2O[C@@H]1CN(C)Cc1ccncc1 | 121 | - | - | 96 | 97 | 53 | 102
C[C@@H]1CCCCO[C@H](CN(C)C(=O)C2CCCCC2)[C@@H](C)CN([C@H](C)CO)C(=O)c2cc(NC(=O)Nc3ccc(C(F)(F)F)cc3)ccc2O1 | 120 | - | - | 105 | - | - | ?
C[C@@H]1CCCCO[C@H](CN(C)C(=O)Nc2ccc(F)cc2)[C@@H](C)CN([C@@H](C)CO)C(=O)c2cc(NC(=O)Cc3ccccc3)ccc2O1 | - | - | - | . | . | . | .
C[C@@H]1CCCCO[C@H](CN(C)Cc2ccc(Cl)c(Cl)c2)[C@@H](C)CN([C@@H](C)CO)C(=O)c2cc(NC(=O)NC3CCCCC3)ccc2O1 | . | - | - | . | . | . | .
COc1ccccc1CNC(=O)C[C@H]1CC[C@H]2[C@@H](COC[C@H](O)CN2C(=O)Nc2ccc(C(F)(F)F)cc2)O1 | - | - | . | . | . | . | .
CO[C@@H]1CN(C)C(=O)c2ccc(NC(=O)C3CCC3)cc2OC[C@@H](C)N(C(=O)CN(C)C)C[C@@H]1C | - | - | - | . | . | . | .
Cc1noc(C)c1NC(=O)N(C)C[C@@H]1Oc2ccc(N(C)C)cc2C(=O)N([C@H](C)CO)C[C@H]1C | 106 | - | - | - | - | - | -
O=C(C[C@@H]1C=C[C@@H](NC(=O)C2CC2)[C@@H](CO)O1)NCc1ccncc1 | . | - | - | . | . | . | .
COC(=O)C[C@@H]1C[C@@H]2c3cc(NC(=O)C4CCC4)ccc3O[C@@H]2[C@@H](CO)O1 | - | - | - | . | . | . | .
O=C(Nc1ccc2c(c1)[C@H]1C[C@@H](CC(=O)N3CCc4ccccc4C3)O[C@H](CO)[C@H]1O2)C1CCC1 | - | - | - | . | . | . | .
SMILES | T cruzi growth-1 | Pf Dd2 growth | C diff growth | T cruzi growth-2 | T cruzi growth-3 | NIH3T3 tox | NIH3T3 tox 2
C[C@@H]1CCCCO[C@@H](CN(C)C(=O)Nc2ccc(F)cc2)[C@@H](C)CN([C@@H](C)CO)C(=O)c2cc(NC(=O)Nc3ccccc3)ccc2O1 | - | - | - | . | . | . | .
COc1ccc(NC(=O)N(C)C[C@H]2Oc3c(NC(=O)CCCCCC(=O)Nc4ccccc4N)cccc3C(=O)N([C@H](C)CO)C[C@@H]2C)cc1 | . | - | - | . | . | . | .
C[C@H](CO)N1C[C@H](C)[C@@H](CN(C)C(=O)NC2CCCCC2)Oc2cc(C#Cc3ccc(F)cc3)ccc2S1(=O)=O | - | - | - | . | . | . | .
O=C(NC1CCCC1)N1CCCCN2[C@H](CO)[C@@H](c3ccc(/C=C/c4ccccc4)cc3)[C@@H]2C1 | 107.3 | - | - | 99.7 | 101.2 | - | 103.6
C[C@H]1CCCCO[C@H](CN(C)S(=O)(=O)c2ccccc2)[C@@H](C)CN([C@@H](C)CO)C(=O)c2cc(NC(=O)Nc3ccc(F)cc3)ccc2O1 | 106.4 | - | - | 110.0 | - | - | -
COc1ccc(NC(=O)N(C)C[C@H]2Oc3ccc(NC(=O)Nc4cccc5ccccc45)cc3C(=O)N([C@H](C)CO)C[C@H]2C)cc1 | - | - | - | . | . | . | .
CCS(=O)(=O)Nc1ccc2c(c1)C(=O)N(C)C[C@H](OC)[C@@H](C)CN(Cc1nccs1)[C@H](C)CO2 | - | - | - | . | . | . | .
N#C[C@@H]1[C@H](c2ccc(-c3cccnc3)cc2)[C@H](CO)N1C(=O)Nc1ccc(F)cc1 | - | - | - | . | . | . | .
O=C(C[C@@H]1CC[C@H]2[C@@H](COC[C@H](O)CN2Cc2ccc3c(c2)OCO3)O1)Nc1ccc(-c2ccccc2)cc1 | ? | - | - | 102.9 | - | - | 91.7
C[C@@H]1CN([C@@H](C)CO)C(=O)c2cc(NC(=O)Nc3ccc(F)cc3)ccc2O[C@@H](C)CCCCO[C@H]1CN(C)Cc1ccc(Cl)c(Cl)c1 | 103 | - | . | - | 110 | 44 | -
O=C(C[C@H]1CC[C@@H](NS(=O)(=O)c2ccccc2)[C@@H](CO)O1)NCc1ccncn1 | 123 | - | - | 101 | - | - | -
CO[C@H]1CN(C)C(=O)c2cc(NC(=O)NC(C)C)ccc2OC[C@@H](C)N(CCC(F)(F)F)C[C@@H]1C | - | - | - | . | . | . | .
C[C@@H]1CCCCO[C@@H](CN(C)C(=O)Nc2ccc3c(c2)OCO3)[C@@H](C)CN([C@H](C)CO)C(=O)c2cc(NS(=O)(=O)c3cccs3)ccc2O1 | - | - | - | . | . | . | .
CN1C(=O)c2cc(NC(=O)Nc3cccc(Cl)c3)ccc2OC[C@H]2O[C@@H](CC(=O)O)CC[C@@H]21 | - | - | - | . | . | . | .
C[C@@H]1CN([C@H](C)CO)S(=O)(=O)c2ccc(C#Cc3ccc(F)cc3)cc2O[C@H]1CN(C)C | - | - | - | . | . | . | .

Screens from PubChem BioAssay.
